Some test systems named below: SR leukemia; RPMI-8226 leukemia; OVCAR-8 ovarian; OVCAR-5 ovarian; OVCAR-4 ovarian; SK-OV-3 ovarian; IGROV1 ovarian; OVCAR-3 ovarian; HS 578T breast; NCI/ADR-RES ovarian; T-47D breast; BT-549 breast; MDA-MB-435 melanoma; SW-620 colon; MCF7 breast; HCT-116 colon; HCC-2998 colon; KM12 colon.
Holding throughout (assay): NCI-60 one-dose screen, 48 h (100 = growth as untreated, 0 = no growth, -100 = all killed)
Holding throughout (conditions): 10 µM unless noted

Each structure is given as a SMILES string. This is part of a sample that, as a whole, favours compounds with a hit. Of some 83,000 tested, about 20% had one in any assay.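 A percent growth of 40 corresponds to 60% growth inhibition; 0 means no net growth; -100 means all cells died. Active threshold: below 10.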 Unmarked numbers belong to inactive results. Calls of active or inactive are those of the source.

In the case of `NC1=C(/C(N)=N/O)C(c2ccccc2)c2ccc3ccccc3c2O1` (configuration not stated), the growth in the assay on SR leukemia is 34.9%; with RPMI-8226 leukemia it was 19.1%; in the assay with OVCAR-8 ovarian, 17.2%; with OVCAR-5 ovarian, 29.6%; in the assay with OVCAR-4 ovarian, 47.5%; with SK-OV-3 ovarian, 55.2%. Further, the growth with IGROV1 ovarian is 29%; in the assay with OVCAR-3 ovarian it was -3.21% (active); in the assay on HS 578T breast it was 13.4%; in the assay on NCI/ADR-RES ovarian, -1.33% (active); with T-47D breast, 54.5%; in the assay with BT-549 breast it was 28%. Further, the growth in the assay with MDA-MB-435 melanoma is -56.2% (active); in the assay on SW-620 colon, 23%; in the assay on MCF7 breast, 9.02% (active); in the assay with HCT-116 colon it was 6.57% (active); in the assay on HCC-2998 colon it was 11.8%; in the assay with KM12 colon, 11.1%.
In the case of `O=C(CSc1nc2ccccc2[nH]1)c1ccc(N2CCOCC2)cc1`, the growth in the assay with SR leukemia is 129%; with RPMI-8226 leukemia, 109%; in the assay on OVCAR-8 ovarian, 96%; with OVCAR-5 ovarian, 102%; with OVCAR-4 ovarian, 96.5%; in the assay with SK-OV-3 ovarian, 101%. Moreover, the growth with IGROV1 ovarian was 105%; in the assay on OVCAR-3 ovarian, 106%; with HS 578T breast, 99%; in the assay with NCI/ADR-RES ovarian it was 91.9%; in the assay with T-47D breast, 94.1%; in the assay with BT-549 breast it was 93%. The growth in the assay on MDA-MB-435 melanoma was 100%; in the assay with SW-620 colon, 94.5%; with MCF7 breast it was 92.2%; in the assay on HCT-116 colon, 94.3%; in the assay on HCC-2998 colon it was 98.3%; with KM12 colon it was 104%.
As for `O=[N+]([O-])c1ccc(OCCCOc2ccccc2)cc1`, the growth in the assay on SR leukemia is 92.3%; in the assay on RPMI-8226 leukemia, 97.7%; in the assay with OVCAR-8 ovarian, 105%; in the assay on OVCAR-5 ovarian it was 107%; with OVCAR-4 ovarian, 100%; with SK-OV-3 ovarian, 105%. The growth in the assay on IGROV1 ovarian is 94.5%; with OVCAR-3 ovarian it was 99.3%; in the assay with HS 578T breast, 108%; in the assay on NCI/ADR-RES ovarian it was 99.8%; in the assay on T-47D breast it was 110%; in the assay on BT-549 breast, 93.1%. The growth with MDA-MB-435 melanoma is 99%; in the assay with SW-620 colon, 107%; in the assay on MCF7 breast it was 93%; in the assay on HCT-116 colon, 97.4%; in the assay with HCC-2998 colon, 101%; in the assay with KM12 colon it was 101%.
As for `CNc1ccc(Br)c2c1C(=O)c1ccccc1C2=O`, the growth was 101% with SR leukemia; 87.8% in the assay with RPMI-8226 leukemia; 105% with OVCAR-8 ovarian; 111% in the assay with OVCAR-5 ovarian; 100% in the assay with OVCAR-4 ovarian; 112% in the assay with SK-OV-3 ovarian. Besides, the growth was 99.1% in the assay on IGROV1 ovarian; 121% in the assay with OVCAR-3 ovarian; 107% with HS 578T breast; 103% in the assay on NCI/ADR-RES ovarian; 97.1% in the assay on T-47D breast; 104% in the assay with BT-549 breast. Besides, the growth with MDA-MB-435 melanoma was 108%; in the assay on SW-620 colon, 107%; with MCF7 breast, 72.4%; with HCT-116 colon, 96.6%; in the assay on HCC-2998 colon, 109%; in the assay on KM12 colon, 107%.
`COc1ccc(C2=C(c3cc(OC)c(OC)c(OC)c3)C(=O)CC2)cc1`: the growth in the assay with SR leukemia was 15.7%; in the assay on RPMI-8226 leukemia, 14.1%; in the assay with OVCAR-8 ovarian it was 22.8%; in the assay with OVCAR-5 ovarian it was 33.1%; with OVCAR-4 ovarian, 49%; with SK-OV-3 ovarian, 7.01% (active). Moreover, the growth was 27.9% with IGROV1 ovarian; -65.4% (active) with OVCAR-3 ovarian; 6.1% (active) in the assay with HS 578T breast; -49.4% (active) in the assay on NCI/ADR-RES ovarian; 60.5% in the assay with T-47D breast; 28.3% with BT-549 breast. The growth was -19.2% (active) with MDA-MB-435 melanoma; 19.3% with SW-620 colon; 16.3% with MCF7 breast; 6.43% (active) in the assay on HCT-116 colon; -11.3% (active) with HCC-2998 colon; 5.46% (active) with KM12 colon.
With `C=C[C@@H]1C[C@H](O)Cc2cc(F)ccc2N1`, the growth was 73.6% in the assay with SR leukemia; 73.2% in the assay on RPMI-8226 leukemia; 102% in the assay on OVCAR-8 ovarian; 95.7% in the assay on OVCAR-5 ovarian; 101% in the assay on OVCAR-4 ovarian; 104% with SK-OV-3 ovarian. The growth was 131% in the assay with IGROV1 ovarian; 102% in the assay with OVCAR-3 ovarian; 90.6% with HS 578T breast; 105% in the assay on NCI/ADR-RES ovarian; 108% in the assay with T-47D breast; 96.9% in the assay with BT-549 breast. For the same compound, the growth is 93.8% with MDA-MB-435 melanoma; 98.7% in the assay with SW-620 colon; 107% with MCF7 breast; 103% in the assay with HCT-116 colon; 96.2% with HCC-2998 colon; 100% with KM12 colon.
Take `C=C(C)[C@@H]1C[C@@H]2Cc3ccc(Cl)c(C)c3N1O2`: the growth in the assay with SR leukemia was 80.2%; in the assay on RPMI-8226 leukemia, 78.6%; in the assay on OVCAR-8 ovarian it was 107%; in the assay on OVCAR-5 ovarian, 79.5%; in the assay on OVCAR-4 ovarian, 91.7%; with SK-OV-3 ovarian it was 99.6%. The growth in the assay with IGROV1 ovarian was 111%; with OVCAR-3 ovarian, 105%; in the assay on HS 578T breast, 97%; in the assay on NCI/ADR-RES ovarian, 94.2%; in the assay with T-47D breast, 89.1%; with BT-549 breast, 101%. For the same compound, the growth was 94.4% with MDA-MB-435 melanoma; 106% in the assay on SW-620 colon; 107% in the assay on MCF7 breast; 95.9% in the assay with HCT-116 colon; 90.5% with HCC-2998 colon; 104% with KM12 colon.
Turning to `O=C(Nc1ccncc1)C(=O)c1cn(S(=O)(=O)c2ccccc2F)c2ccccc12`, the growth was 16.4% in the assay on SR leukemia; 9.83% (active) in the assay with RPMI-8226 leukemia; 35.2% in the assay with OVCAR-8 ovarian; 69.3% with OVCAR-5 ovarian; 57.1% with OVCAR-4 ovarian; 87.5% in the assay with SK-OV-3 ovarian. In addition, the growth in the assay on IGROV1 ovarian is 52%; with OVCAR-3 ovarian it was -27.1% (active); in the assay on HS 578T breast it was 12.1%; with NCI/ADR-RES ovarian, -17.7% (active); with T-47D breast, 41.8%; in the assay with BT-549 breast, 39.1%. Moreover, the growth in the assay with MDA-MB-435 melanoma is 3.81% (active); in the assay with SW-620 colon it was 15.6%; in the assay on MCF7 breast it was 21.5%; in the assay on HCT-116 colon, 20.4%; in the assay with HCC-2998 colon, 57.2%; in the assay with KM12 colon, 19.2%.
For the compound `COC(OC)c1ccccc1`, the growth in the assay with SR leukemia was 93.9%; with RPMI-8226 leukemia it was 121%; with OVCAR-8 ovarian, 98.9%; in the assay with OVCAR-5 ovarian, 107%; in the assay on OVCAR-4 ovarian, 110%; in the assay with SK-OV-3 ovarian, 99.2%. In addition, the growth was 101% in the assay on IGROV1 ovarian; 106% with OVCAR-3 ovarian; 99.2% in the assay with HS 578T breast; 99.4% with NCI/ADR-RES ovarian; 99.4% with T-47D breast; 92.4% in the assay with BT-549 breast. Besides, the growth was 102% in the assay with MDA-MB-435 melanoma; 114% with SW-620 colon; 99% in the assay on MCF7 breast; 98.5% with HCT-116 colon; 93.6% in the assay with HCC-2998 colon; 112% with KM12 colon.

The record behind these values is PubChem BioAssay (NCI).
